# Measurements reported in PMC11006913.
# Substitutions are numbered along the chain they refer to.
# Assays:
# Test in all cases: PBM; 200 nM protein, PBS
# Settings in all cases: dsDNA, one strand shown
# HOXB4 [1] = target: HOXB4 (Homo sapiens, UniProt P17483 148-234)
# ALX4 = ALX4 (Homo sapiens, UniProt Q9H161 200-286)
# PAX4 [2] = target: T1, PAX4 (Homo sapiens, UniProt O43316 9-242, R200K)
# T1 sequence: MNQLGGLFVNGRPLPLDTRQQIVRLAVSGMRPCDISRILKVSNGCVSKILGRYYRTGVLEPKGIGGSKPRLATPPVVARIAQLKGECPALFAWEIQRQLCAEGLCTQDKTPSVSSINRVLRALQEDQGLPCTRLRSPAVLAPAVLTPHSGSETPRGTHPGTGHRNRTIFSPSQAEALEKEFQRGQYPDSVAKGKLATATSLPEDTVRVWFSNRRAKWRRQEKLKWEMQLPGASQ
# PRRX1 [3] = target: PRRX1 (Homo sapiens, UniProt P54821 80-166, F113S)
# Sequence of PRRX1 (Homo sapiens, UniProt P54821 80-166, F113S) (P54821 80-166 F113S): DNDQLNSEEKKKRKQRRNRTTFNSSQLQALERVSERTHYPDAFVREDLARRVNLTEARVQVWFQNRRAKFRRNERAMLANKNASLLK
# HOXB6 = HOXB6 (Homo sapiens, UniProt P17509 132-218, K202E)
# Sequence of HOXB6 (P17509 132-218 K202E): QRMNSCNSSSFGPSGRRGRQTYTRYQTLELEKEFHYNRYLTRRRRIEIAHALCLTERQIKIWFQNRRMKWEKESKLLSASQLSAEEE
# HOXA4 [4] = target: HOXA4 (Homo sapiens, UniProt Q00056 201-287, R217L)
# Sequence of HOXA4 (Homo sapiens, UniProt Q00056 201-287, R217L) (Q00056 201-287 R217L): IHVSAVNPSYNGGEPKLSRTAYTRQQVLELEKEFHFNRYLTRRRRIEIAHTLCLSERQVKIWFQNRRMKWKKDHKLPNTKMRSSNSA
# HOXB4 [5] = target: HOXB4 (Homo sapiens, UniProt P17483 148-234, V174I)
# Sequence of HOXB4 (Homo sapiens, UniProt P17483 148-234, V174I) (P17483 148-234 V174I): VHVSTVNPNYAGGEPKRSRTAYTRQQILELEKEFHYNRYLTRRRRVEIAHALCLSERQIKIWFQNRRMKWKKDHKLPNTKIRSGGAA
# PAX4 [6] = target: T2, PAX4 (Homo sapiens, UniProt O43316 9-242, R200Q)
# T2 sequence: T1 sequence with K192Q
# PAX4 [7] = target: T3, PAX4 (Homo sapiens, UniProt O43316 9-242, F177V)
# T3 sequence: T1 sequence with F169V, K192R
# MSX2 [8] = target: MSX2 (Homo sapiens, UniProt P35548 130-214)
# Sequence of MSX2 (Homo sapiens, UniProt P35548 130-214) (P35548 130-214): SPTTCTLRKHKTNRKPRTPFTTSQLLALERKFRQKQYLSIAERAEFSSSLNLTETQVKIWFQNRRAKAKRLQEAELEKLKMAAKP
# PAX4 [9] = target: T4, PAX4 (Homo sapiens, UniProt O43316 9-242, F177Y)
# T4 sequence: T1 sequence with F169Y, K192R
# MSX2 [10] = target: MSX2 (Homo sapiens, UniProt P35548 130-214, F161Y)
# Sequence of MSX2 (Homo sapiens, UniProt P35548 130-214, F161Y) (P35548 130-214 F161Y): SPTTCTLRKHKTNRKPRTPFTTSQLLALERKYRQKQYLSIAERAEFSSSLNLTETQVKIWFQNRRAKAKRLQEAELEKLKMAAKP
# VAX1 [11] = target: VAX1 (Homo sapiens, UniProt Q5SQQ9 86-172, T142I)
# Sequence of VAX1 (Homo sapiens, UniProt Q5SQQ9 86-172, T142I) (Q5SQQ9 86-172 T142I): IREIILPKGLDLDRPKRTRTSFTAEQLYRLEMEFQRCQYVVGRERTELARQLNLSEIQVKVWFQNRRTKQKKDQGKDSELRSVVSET
# HOXA4 [12] = target: HOXA4 (Homo sapiens, UniProt Q00056 201-287, W262F)
# Sequence of HOXA4 (Homo sapiens, UniProt Q00056 201-287, W262F) (Q00056 201-287 W262F): as the sequence (Q00056 201-287 R217L) above, with L17R, W62F counted along it
# PRRX1 [13] = target: PRRX1 (Homo sapiens, UniProt P54821 80-166)
# Sequence of PRRX1 (Homo sapiens, UniProt P54821 80-166) (P54821 80-166): as the sequence (P54821 80-166 F113S) above, with S34F counted along it
# VAX1 [14] = target: VAX1 (Homo sapiens, UniProt Q5SQQ9 86-172, K157R)
# Sequence of VAX1 (Homo sapiens, UniProt Q5SQQ9 86-172, K157R) (Q5SQQ9 86-172 K157R): as the sequence (Q5SQQ9 86-172 T142I) above, with I57T, K72R counted along it
# VENTX [15] = target: T5, VENTX (Homo sapiens, UniProt O95231 78-163, R121Q)
# T5 sequence: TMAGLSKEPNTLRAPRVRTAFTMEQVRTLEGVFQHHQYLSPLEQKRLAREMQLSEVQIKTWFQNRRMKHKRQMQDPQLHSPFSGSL
# VENTX [16] = target: T6, VENTX (Homo sapiens, UniProt O95231 78-163, Y115F)
# T6 sequence: T5 sequence with Y38F, Q44R
# HOXA2 [17] = target: HOXA2 (Homo sapiens, UniProt O43364 129-215, R185T)
# Sequence of HOXA2 (Homo sapiens, UniProt O43364 129-215, R185T) (O43364 129-215 R185T): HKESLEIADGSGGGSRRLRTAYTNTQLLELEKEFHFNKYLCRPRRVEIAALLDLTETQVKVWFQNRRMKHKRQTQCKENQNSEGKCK
# HOXA2 [18] = target: HOXA2 (Homo sapiens, UniProt O43364 129-215, R185K)
# Sequence of HOXA2 (Homo sapiens, UniProt O43364 129-215, R185K) (O43364 129-215 R185K): as the sequence (O43364 129-215 R185T) above, with T57K counted along it
# Sequence of ALX4 (Q9H161 200-286): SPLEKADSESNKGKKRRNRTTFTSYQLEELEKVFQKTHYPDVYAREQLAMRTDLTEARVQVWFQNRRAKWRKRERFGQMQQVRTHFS
# Sequence of HOXB4 (Homo sapiens, UniProt P17483 148-234) (P17483 148-234): as the sequence (P17483 148-234 V174I) above, with I27V counted along it
Sequence,binding signal (HOXB4 [1]),binding signal (ALX4),binding signal (PAX4 [2]),binding signal (PRRX1 [3]),binding signal (HOXB6),binding signal (HOXA4 [4]),binding signal (HOXB4 [5]),binding signal (PAX4 [6]),binding signal (PAX4 [7]),binding signal (MSX2 [8]),binding signal (PAX4 [9]),binding signal (MSX2 [10]),binding signal (VAX1 [11]),binding signal (HOXA4 [12]),binding signal (PRRX1 [13]),binding signal (VAX1 [14]),binding signal (VENTX [15]),binding signal (VENTX [16]),binding signal (HOXA2 [17]),binding signal (HOXA2 [18])
AAATTAAT,"12.9 upbm affinity estimate (log intensity, higher = more binding, comparable within an allelic series)","14 upbm affinity estimate (log intensity, higher = more binding, comparable within an allelic series)","11.9 upbm affinity estimate (log intensity, higher = more binding, comparable within an allelic series)","11.2 upbm affinity estimate (log intensity, higher = more binding, comparable within an allelic series)","10.1 upbm affinity estimate (log intensity, higher = more binding, comparable within an allelic series)","12.1 upbm affinity estimate (log intensity, higher = more binding, comparable within an allelic series)","13.6 upbm affinity estimate (log intensity, higher = more binding, comparable within an allelic series)","12.4 upbm affinity estimate (log intensity, higher = more binding, comparable within an allelic series)","10.7 upbm affinity estimate (log intensity, higher = more binding, comparable within an allelic series)","13.4 upbm affinity estimate (log intensity, higher = more binding, comparable within an allelic series)","11.2 upbm affinity estimate (log intensity, higher = more binding, comparable within an allelic series)","13.1 upbm affinity estimate (log intensity, higher = more binding, comparable within an allelic series)","12.5 upbm affinity estimate (log intensity, higher = more binding, comparable within an allelic series)","11.5 upbm affinity estimate (log intensity, higher = more binding, comparable within an allelic series)","13.3 upbm affinity estimate (log intensity, higher = more binding, comparable within an allelic series)","12.4 upbm affinity estimate (log intensity, higher = more binding, comparable within an allelic series)",–,–,–,–
CCCTACGG,"7.88 upbm affinity estimate (log intensity, higher = more binding, comparable within an allelic series)",–,–,–,–,"9.8 upbm affinity estimate (log intensity, higher = more binding, comparable within an allelic series)","7.93 upbm affinity estimate (log intensity, higher = more binding, comparable within an allelic series)",–,–,–,–,–,–,"9.84 upbm affinity estimate (log intensity, higher = more binding, comparable within an allelic series)",–,–,"8.13 upbm affinity estimate (log intensity, higher = more binding, comparable within an allelic series)","8.13 upbm affinity estimate (log intensity, higher = more binding, comparable within an allelic series)",–,–
GCAAGGGC,"7.23 upbm affinity estimate (log intensity, higher = more binding, comparable within an allelic series)",–,–,–,–,"9.73 upbm affinity estimate (log intensity, higher = more binding, comparable within an allelic series)","7.22 upbm affinity estimate (log intensity, higher = more binding, comparable within an allelic series)",–,–,–,–,–,–,"9.87 upbm affinity estimate (log intensity, higher = more binding, comparable within an allelic series)",–,–,–,–,–,–
CAATTAAC,"13.2 upbm affinity estimate (log intensity, higher = more binding, comparable within an allelic series)","14 upbm affinity estimate (log intensity, higher = more binding, comparable within an allelic series)","11.5 upbm affinity estimate (log intensity, higher = more binding, comparable within an allelic series)","11.3 upbm affinity estimate (log intensity, higher = more binding, comparable within an allelic series)","9.99 upbm affinity estimate (log intensity, higher = more binding, comparable within an allelic series)","12.4 upbm affinity estimate (log intensity, higher = more binding, comparable within an allelic series)","13.9 upbm affinity estimate (log intensity, higher = more binding, comparable within an allelic series)","12 upbm affinity estimate (log intensity, higher = more binding, comparable within an allelic series)","10.6 upbm affinity estimate (log intensity, higher = more binding, comparable within an allelic series)","14 upbm affinity estimate (log intensity, higher = more binding, comparable within an allelic series)","10.9 upbm affinity estimate (log intensity, higher = more binding, comparable within an allelic series)","13.6 upbm affinity estimate (log intensity, higher = more binding, comparable within an allelic series)","12.8 upbm affinity estimate (log intensity, higher = more binding, comparable within an allelic series)","11.6 upbm affinity estimate (log intensity, higher = more binding, comparable within an allelic series)","13.4 upbm affinity estimate (log intensity, higher = more binding, comparable within an allelic series)","13 upbm affinity estimate (log intensity, higher = more binding, comparable within an allelic series)","12.2 upbm affinity estimate (log intensity, higher = more binding, comparable within an allelic series)","11.9 upbm affinity estimate (log intensity, higher = more binding, comparable within an allelic series)","13.1 upbm affinity estimate (log intensity, higher = more binding, comparable within an allelic series)","13.3 upbm affinity estimate (log intensity, higher = more binding, comparable within an allelic series)"
GTCAATTA,"13.3 upbm affinity estimate (log intensity, higher = more binding, comparable within an allelic series)","13.9 upbm affinity estimate (log intensity, higher = more binding, comparable within an allelic series)",–,"11 upbm affinity estimate (log intensity, higher = more binding, comparable within an allelic series)","9.73 upbm affinity estimate (log intensity, higher = more binding, comparable within an allelic series)","12.1 upbm affinity estimate (log intensity, higher = more binding, comparable within an allelic series)","13.9 upbm affinity estimate (log intensity, higher = more binding, comparable within an allelic series)",–,–,"13.8 upbm affinity estimate (log intensity, higher = more binding, comparable within an allelic series)",–,"13.4 upbm affinity estimate (log intensity, higher = more binding, comparable within an allelic series)","13.1 upbm affinity estimate (log intensity, higher = more binding, comparable within an allelic series)","11.3 upbm affinity estimate (log intensity, higher = more binding, comparable within an allelic series)","13.3 upbm affinity estimate (log intensity, higher = more binding, comparable within an allelic series)","13.2 upbm affinity estimate (log intensity, higher = more binding, comparable within an allelic series)","11.7 upbm affinity estimate (log intensity, higher = more binding, comparable within an allelic series)",–,"12.9 upbm affinity estimate (log intensity, higher = more binding, comparable within an allelic series)","13.2 upbm affinity estimate (log intensity, higher = more binding, comparable within an allelic series)"
CCCAGGCG,–,–,–,–,–,–,–,–,–,–,–,–,–,–,–,–,–,–,"7.06 upbm affinity estimate (log intensity, higher = more binding, comparable within an allelic series)","10.1 upbm affinity estimate (log intensity, higher = more binding, comparable within an allelic series)"
AATTAGCC,–,"13.8 upbm affinity estimate (log intensity, higher = more binding, comparable within an allelic series)","11.5 upbm affinity estimate (log intensity, higher = more binding, comparable within an allelic series)","10.7 upbm affinity estimate (log intensity, higher = more binding, comparable within an allelic series)",–,–,–,"11.7 upbm affinity estimate (log intensity, higher = more binding, comparable within an allelic series)","10.1 upbm affinity estimate (log intensity, higher = more binding, comparable within an allelic series)","13.3 upbm affinity estimate (log intensity, higher = more binding, comparable within an allelic series)","10.5 upbm affinity estimate (log intensity, higher = more binding, comparable within an allelic series)","12.9 upbm affinity estimate (log intensity, higher = more binding, comparable within an allelic series)","12.1 upbm affinity estimate (log intensity, higher = more binding, comparable within an allelic series)",–,"13.2 upbm affinity estimate (log intensity, higher = more binding, comparable within an allelic series)","12.1 upbm affinity estimate (log intensity, higher = more binding, comparable within an allelic series)",–,–,–,–
